Inconclusive results are not listed. Active and inactive are the calls of the source. Rule for the calls, unless noted: active = hit-call score of the fitted dose curve at least 0.9, where 1 is the maximum; inconclusive = response in the unintended direction; inactive = score below 0.9.

Assay [1] can be described thus: TOX21_p53_BLA_p2_viability: Viability Assessment in the Tox21 HCT-116 p53 Agonism Beta-lactamase Assay, Phase 2 (AID 2283591).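 Note: actives lower the ATP signal meaning cytotoxicity.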 Summed up:
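Cytotoxicity readout: CellTiter-Glo ATP luminescence, 30 min at room temperature, after the beta-lactamase read. Cells were HCT116 exposed 16 h at 37C to compounds pin-transferred at 217-fold dilution from DMSO stocks.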

Assay [2] is described as follows: TOX21_p53_BLA_p3_viability: Viability Assessment in the Tox21 HCT-116 p53 Agonism Beta-lactamase Assay, Phase 3 (AID 2283593).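 Note: cells exposed to compound for 16 h before reading.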 Put shortly: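 Cellular ATP was quantified by CellTiter-Glo luminescence, read after 30 min at room temperature. Beforehand, HCT116 cells (4000/well) received compound 5 h post-seeding, 217-fold diluted from DMSO, then incubated 16 h at 37C.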

Assay [3] concerns the target Cellular tumor antigen p53 (Homo sapiens) (UniProt P04637). Nature of the assay: TOX21_p53_BLA_p3_ratio: Tox21 HCT-116 p53 Agonism Beta-lactamase Assay, Ratio, Phase 3 (AID 2283596). Summed up: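 Cells were seeded at 4000/well, rested 5 h at 37C, then dosed with DMSO compound solutions (217-fold dilution) for 16 h. CCF4-AM substrate was loaded for 2 h at room temperature, and the 460/530 nm emission ratio was fitted for gain of signal versus DMSO.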

Assay [4] can be described thus: TOX21_p53_BLA_p5_viability: Viability Assessment in the Tox21 HCT-116 p53 Agonism Beta-lactamase Assay, Phase 5 (AID 2283600). Summed up:
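Decreased CellTiter-Glo luminescence denotes lost viability. Exposure: 16 h at 37C, 5% CO2, with compounds from DMSO stocks diluted 217-fold in wells of 4000 cells.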

Assay [5] has as its target Cellular tumor antigen p53 (Homo sapiens) (UniProt P04637). Description: TOX21_p53_BLA_p4_ratio: Tox21 HCT-116 p53 Agonism Beta-lactamase Assay, Ratio, Phase 4 (AID 2283601). Put shortly: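 Signal is the blue/green (460nm/530nm) ratio of cleaved versus uncleaved CCF4-AM substrate, read after 2 h substrate loading. Cells were HCT116 carrying the p53-responsive beta-lactamase reporter, dosed 16 h at 37C, 5% CO2; CellTiter-Glo measured in parallel.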

Assay [6] deals with Thyroid hormone receptor alpha (Rattus norvegicus) + Thyroid hormone receptor beta (Rattus norvegicus) (UniProt P18113+P63059). Nature of the assay: TOX21_TR_LUC_GH3_Agonist_Followup: Tox21 GH3 Thyroid Hormone Receptor Agonism Luciferase Follow-Up Assay (AID 2283939). Summed up: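 Agonist-mode confirmatory run: 15 concentrations (5 nM to 92 uM final) on GH3 rat pituitary cells, 24 h at 37C/5% CO2, T3 as positive control. Luminescence read with ONE-Glo after 30 min.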
Sequence of Thyroid hormone receptor alpha (Rattus norvegicus) + Thyroid hormone receptor beta (Rattus norvegicus) (P63059 whole entry, looked up): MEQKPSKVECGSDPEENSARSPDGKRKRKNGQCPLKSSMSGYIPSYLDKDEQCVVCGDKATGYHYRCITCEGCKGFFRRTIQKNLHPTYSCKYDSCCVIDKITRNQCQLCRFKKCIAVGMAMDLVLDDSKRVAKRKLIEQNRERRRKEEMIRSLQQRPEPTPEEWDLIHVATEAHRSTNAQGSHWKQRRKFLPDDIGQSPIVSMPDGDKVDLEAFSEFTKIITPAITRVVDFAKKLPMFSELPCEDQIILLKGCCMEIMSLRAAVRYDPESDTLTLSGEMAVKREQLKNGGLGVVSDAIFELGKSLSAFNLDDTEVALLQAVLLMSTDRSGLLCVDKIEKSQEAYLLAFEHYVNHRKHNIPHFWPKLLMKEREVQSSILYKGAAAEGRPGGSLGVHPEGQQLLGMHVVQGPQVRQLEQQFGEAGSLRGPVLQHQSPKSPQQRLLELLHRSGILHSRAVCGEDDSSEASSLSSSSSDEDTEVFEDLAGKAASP
Sequence of Thyroid hormone receptor alpha (Rattus norvegicus) + Thyroid hormone receptor beta (Rattus norvegicus) (P18113 whole entry, looked up): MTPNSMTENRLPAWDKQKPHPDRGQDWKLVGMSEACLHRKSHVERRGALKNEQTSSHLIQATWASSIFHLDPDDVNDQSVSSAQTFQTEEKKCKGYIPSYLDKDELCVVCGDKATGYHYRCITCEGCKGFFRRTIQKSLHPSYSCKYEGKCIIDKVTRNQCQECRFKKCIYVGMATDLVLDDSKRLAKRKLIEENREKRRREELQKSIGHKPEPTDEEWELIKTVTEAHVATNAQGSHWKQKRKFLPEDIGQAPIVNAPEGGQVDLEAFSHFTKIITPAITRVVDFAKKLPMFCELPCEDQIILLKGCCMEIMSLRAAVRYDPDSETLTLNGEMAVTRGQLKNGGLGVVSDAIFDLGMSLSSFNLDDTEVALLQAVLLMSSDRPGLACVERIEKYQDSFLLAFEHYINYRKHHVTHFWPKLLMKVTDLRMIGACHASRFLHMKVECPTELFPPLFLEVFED

The target in assay [7] is THRA (gene 7067) (UniProt P10827). Description: TOX21_TRA_COA_Agonist_Followup_ratio: Tox21 Thyroid Hormone Receptor alpha Agonism through Coactivator Recruitment Follow-Up Assay, Ratio (AID 2283948; active = hit-call score of the fitted dose curve at least 0.9, where 1 is the maximum; inactive = score below 0.9). Summed up:
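Cell-free TR-FRET: GST-tagged TRα LBD (2.5 nM) with 0.10% BSA and compound, then fluorescein-SRC-2 peptide (200 nM) and Tb-anti-GST antibody (2 nM). Readout 520:495 nm ratio (ex 340 nm), normalized to DMSO (0%) and T3 (100%).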

Assay [8] concerns the target THRB (gene 7068) (UniProt P10828). Nature of the assay: TOX21_TRB_BLA_Agonist_Followup_ratio: Tox21 Thyroid Hormone Receptor beta Agonism Beta-lactamase (BLA) Follow-Up Assay, Ratio (AID 2283954). Put shortly: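 Agonist mode: compounds (11-point, triplicate) incubated 18 h with HEK293T cells carrying GAL4-DBD/human TRβ-LBD and UAS-β-lactamase. Blue/green (460/530 nm) FRET ratio read after 2 h CCF4-AM loading; CellTiter-Glo viability run in the same plates.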

For assay [9] the target is unchanged. Description: TOX21_TRB_COA_Agonist_Followup_ratio: Tox21 Thyroid Hormone Receptor beta Agonism through Coactivator Recruitment Follow-Up Assay, Ratio (AID 2283963; active = hit-call score of the fitted dose curve at least 0.9, where 1 is the maximum; inactive = score below 0.9). Summed up:
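First, the GST-fused TRβ ligand-binding domain (5.0 nM) was incubated with test compound in 0.10% BSA. Next, fluorescein-tagged SRC-2 peptide (200 nM) and terbium anti-GST antibody (2 nM) were added. Finally, TR-FRET emission ratios were normalized against DMSO and T3 controls.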

Assay [10] addresses Retinoic acid receptor RXR-alpha (Homo sapiens) (UniProt P19793). Description: TOX21_TR_RXR_BLA_Agonist_Followup_ratio: Tox21 Thyroid Hormone Receptor beta Retinoid X Receptor alpha (RXRa) Agonism Beta-lactamase (BLA) Follow-Up Assay, Ratio (AID 2283968). Put shortly:
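Read-out: blue/green (460:530 nm) FRET ratio from cleaved vs uncleaved CCF4 substrate, fitted for gain of signal relative to DMSO. Cells: HEK293T with RXRa-UAS-bla reporter; 16 h compound exposure, 11 concentrations, triplicate.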

Assay [11] is described as follows: TOX21_TR_RXR_BLA_Agonist_Followup_viability: Viability Assessment in the Tox21 Thyroid Hormone Receptor beta Retinoid X Receptor alpha (RXRa) Agonism Beta-lactamase (BLA) Follow-Up Assay (AID 2283970). Summed up:
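CellTiter-Glo ATP quantitation as viability read-out in RXRa-bla HEK293T cells (2,500/well, charcoal-stripped 2% FBS medium), 16h compound incubation at 37C. Loss of signal versus DMSO taken as cytotoxicity, analyzed by bidirectional curve fitting.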

The nature of assay [12]: TOX21_p53_BLA_p4_viability: Viability Assessment in the Tox21 HCT-116 p53 Agonism Beta-lactamase Assay, Phase 4 (AID 2283597).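 Note: hits lower the luminescence signal meaning cytotoxicity.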 Put shortly: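 4000 HCT116 cells per well; 5 h attachment; compounds from DMSO, 217-fold dilution; 16 h at 37C. Then CCF4-AM, 2 h RT, followed by CellTiter-Glo, 30 min RT, luminescence. Decrease = cytotoxicity.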
Assay [13] has as its target Cellular tumor antigen p53 (Homo sapiens) (UniProt P04637). Description: TOX21_p53_BLA_p5_ratio: Tox21 HCT-116 p53 Agonism Beta-lactamase Assay, Ratio, Phase 5 (AID 2283599). Put shortly:
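Beta-lactamase reporter ratio (blue 460 nm over green 530 nm, 405 nm excitation) after 2 h CCF4-AM loading, in HCT-116 cells exposed 16 h at 37 C to compounds pinned at 217-fold dilution. Increases relative to DMSO baseline scored.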

Sequence of Cellular tumor antigen p53 (Homo sapiens) (P04637 whole entry, looked up): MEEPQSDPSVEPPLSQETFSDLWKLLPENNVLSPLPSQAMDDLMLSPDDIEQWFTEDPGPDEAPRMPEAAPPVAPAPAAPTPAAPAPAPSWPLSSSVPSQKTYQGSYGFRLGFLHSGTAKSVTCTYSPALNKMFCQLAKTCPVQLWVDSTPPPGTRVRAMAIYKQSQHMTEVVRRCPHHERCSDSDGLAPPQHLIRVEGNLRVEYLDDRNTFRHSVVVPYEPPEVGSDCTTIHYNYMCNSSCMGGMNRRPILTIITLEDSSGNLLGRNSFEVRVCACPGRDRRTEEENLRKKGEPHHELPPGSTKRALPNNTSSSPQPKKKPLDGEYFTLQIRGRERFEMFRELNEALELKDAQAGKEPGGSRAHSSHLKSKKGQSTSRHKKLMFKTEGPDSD
Sequence of THRB (gene 7068) (P10828 whole entry, looked up, the tested form may be a part): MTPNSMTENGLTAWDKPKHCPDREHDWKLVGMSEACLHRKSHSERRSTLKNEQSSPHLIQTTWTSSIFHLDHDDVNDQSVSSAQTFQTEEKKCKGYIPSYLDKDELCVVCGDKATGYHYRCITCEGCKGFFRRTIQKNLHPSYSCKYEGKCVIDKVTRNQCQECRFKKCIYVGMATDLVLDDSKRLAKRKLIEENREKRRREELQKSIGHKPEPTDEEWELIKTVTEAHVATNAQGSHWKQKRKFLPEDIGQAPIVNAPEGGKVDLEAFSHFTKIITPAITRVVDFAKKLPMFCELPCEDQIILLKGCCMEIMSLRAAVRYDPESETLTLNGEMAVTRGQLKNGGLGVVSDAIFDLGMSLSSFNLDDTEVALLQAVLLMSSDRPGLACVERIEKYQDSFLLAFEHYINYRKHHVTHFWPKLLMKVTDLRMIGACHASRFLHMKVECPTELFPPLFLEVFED
Sequence of Retinoic acid receptor RXR-alpha (Homo sapiens) (P19793 whole entry, looked up): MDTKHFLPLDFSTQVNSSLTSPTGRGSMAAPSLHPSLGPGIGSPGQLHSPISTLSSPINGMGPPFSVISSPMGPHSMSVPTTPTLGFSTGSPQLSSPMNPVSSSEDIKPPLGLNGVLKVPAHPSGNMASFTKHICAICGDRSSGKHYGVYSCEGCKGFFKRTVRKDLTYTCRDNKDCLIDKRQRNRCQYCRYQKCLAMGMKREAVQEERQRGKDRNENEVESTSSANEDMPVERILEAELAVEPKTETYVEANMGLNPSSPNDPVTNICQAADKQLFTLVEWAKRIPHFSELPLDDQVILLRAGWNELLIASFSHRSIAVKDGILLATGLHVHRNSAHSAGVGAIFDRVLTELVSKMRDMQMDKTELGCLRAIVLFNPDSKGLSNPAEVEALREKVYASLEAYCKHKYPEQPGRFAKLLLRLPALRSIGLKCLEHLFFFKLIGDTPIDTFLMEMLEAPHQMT
Sequence of THRA (gene 7067) (P10827 whole entry, looked up, the tested form may be a part): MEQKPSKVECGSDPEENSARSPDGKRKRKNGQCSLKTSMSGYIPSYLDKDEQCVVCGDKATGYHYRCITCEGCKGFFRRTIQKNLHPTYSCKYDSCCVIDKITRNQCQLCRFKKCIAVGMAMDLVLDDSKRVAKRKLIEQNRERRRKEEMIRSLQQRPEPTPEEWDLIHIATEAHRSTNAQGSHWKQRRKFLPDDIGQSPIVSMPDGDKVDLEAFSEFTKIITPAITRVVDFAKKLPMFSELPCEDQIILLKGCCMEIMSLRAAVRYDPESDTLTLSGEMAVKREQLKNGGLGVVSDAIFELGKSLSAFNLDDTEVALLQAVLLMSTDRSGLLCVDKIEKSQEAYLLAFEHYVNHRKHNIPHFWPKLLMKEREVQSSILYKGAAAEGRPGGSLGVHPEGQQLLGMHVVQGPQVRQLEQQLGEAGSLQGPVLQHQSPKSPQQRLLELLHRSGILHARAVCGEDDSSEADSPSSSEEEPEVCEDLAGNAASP

On to `COc1ccc(OC)c([C@@H](O)[C@H](C)N)c1`, for which the result in assay [1], in [2], in [3], in [4], in [5] and in assay [7] was inactive. Also, the outcome in assay [8], in assay [9], in [10] and in [11] was inactive. Also, the AC50 in assay [6] was 14.9 µM (active).
In the case of `O=C(CCl)C(Cl)Cl`, the call in assay [1], in [2] and in assay [4] was inactive. In addition, the AC50 was 6.25 µM (active) in [12], 29 µM (active) in assay [13] and 26.1 µM (active) in [5].
With `CCN(CC)CCOC(=O)C(O)(c1ccccc1)c1ccccc1`, the molecule was called inactive in assay [1], in [2], in assay [13] and in assay [4].
As for `CCCCCCCCCCCCCCCCCC(=O)O`, the result in [1], in assay [2], in assay [12] and in assay [4] was inactive.
`O=[N+]([O-])O[C@H]1CO[C@H]2[C@@H]1OC[C@H]2O[N+](=O)[O-]`: the call in assay [1], in [2], in [3] and in assay [5] was inactive.
For the molecule `Cc1cc(C)cc(C(=O)OC2C[C@H]3CC[C@@H](C2)N3C)c1` (some centres undefined), the molecule was classed as inactive in assay [1], in assay [2], in assay [12], in [4] and in assay [5].
With `[O]=[Cr](=[O])([OH])[O][Cr](=[O])(=[O])[OH]`, the AC50 is 15.1 µM (active) [middle of 4 runs] in assay [1]; 11.4 µM (active) [middle of 4 runs] in [2]; 18.4 µM (active) [middle of 4 runs] in assay [12]; 13.2 µM (active) [middle of 4 runs] in [13]; 28.1 µM (active) [middle of 4 runs] in [4]; 13.6 µM (active) [middle of 4 runs] in assay [5].
As for `O=C(CCCN1CCC(n2c(=O)[nH]c3ccccc32)CC1)c1ccc(F)cc1`, the molecule was classed as inactive in assay [1], in assay [2], in assay [12] and in [5].

In general, AC50 refers to the concentration giving half of the maximal activity seen.

(Values after PubChem BioAssay (EPA / NIEHS).)
